Data: PubChem BioAssay (NCI)
The panel holds about 83,000 compounds, 20% with a hit somewhere; the sample as a whole holds those more often.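 Interpretation: 100, growth as untreated; towards 0, rising growth inhibition; 0, no net growth; 0 to -100, cell death. Compounds scoring below 10 were considered active.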 Active and inactive are the calls of the source.

System: HCT-116 colon
Assay: NCI-60 one-dose screen, 48 h (100 = growth as untreated, 0 = no growth, -100 = all killed)
Conditions: 10 µM unless noted

SMILES | growth
Cc1cc(N2CCCCC2)nc(N(CCNc2ccnc3cc(Cl)ccc23)Cc2ccccn2)n1 | 16.2% (inactive)
CCN(CC)c1ccc(Nc2ccc(CC(=O)c3ccccc3)cc2)cc1 | 82.4% (inactive)
COc1ccc(/C=C2\C=C(c3ccccc3)N(CCc3ccccc3)C2=O)cc1OC | 32.8% (inactive)
CCn1nc(C#Cc2c(C)ccc3c(Nc4ccc(Cl)cc4)nccc23)c2c(N)ncnc21 | 6.73% (active)
Cc1ccc(S(=O)(=O)Nc2sccc2-c2nc(-c3ccccc3)no2)cc1 | 85.9% (inactive)
CCCCCOC(=O)c1cccc(NC(=O)CN(CC)CC)c1 | 74.9% (inactive)
COc1cc2oc(-c3cccc(C(=O)Nc4ccc(C#N)cc4)c3)cc(=O)c2c(O)c1OC | 55.5% (inactive)
COc1ccc(-n2ncn(CCCCCCn3cnn(-c4ccc(OC)cc4)c3=O)c2=O)cc1 | 94.5% (inactive)
COc1ccc(C2CC(c3ccccc3)=NN2c2nc(C)c(C(C)=O)s2)cc1 (centres undefined) | 97.3% (inactive)
CC(C)(C)CC(C)(C)Nc1c(-c2ccc(-c3ccccc3)cc2)nc2cnccn12 | 59.8% (inactive)
N#Cc1cccc(-c2nc3ccccn3c2NCCN2CCOCC2)c1 | 89.9% (inactive)
C=C1C(=O)O[C@H]2[C@H]1CC/C(COC(=O)/C=C/C(=O)NCc1ccc(Cn3c(=O)sn(-c4ccccc4)c3=O)cc1)=C\CC[C@@]1(C)O[C@@H]21 | -79.1% (active)
CCC(C)NCc1ccccc1 (centres undefined) | 91.8% (inactive)
CC(C)n1nc(C#Cc2cccc3cc(-c4cccc(C(F)(F)F)c4)ncc23)c2c(N)ncnc21 | 31.4% (inactive)
